Several values for one entry are separate records, joined by “and”; a condition that tells them apart may be missing. Equal entries are not always repeated. Results filed as inconclusive are left out. Activity calls are given as the source filed them. Unless noted, calls follow the shape of the dose curve; as a rule, active = well fitted curve in the direction sought with a large enough effect; inconclusive = small, poorly fitted or top-dose-only effect, or another doubt; inactive = no such curve, though single readings can be large; an effect the other way counts as inactive or inconclusive.
Legend:
[1] = molecular target: Mitogen-activated protein kinase 10 (Mus musculus) (UniProt Q61831); test: JNK3 AlphaScreen Assay (AID 530; active = well fitted curve in either direction with a large enough effect, not every such curve was filed as active;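 also: kinase came from lysate of stimulated human HepG2 cells; signal reports phosphorylation of biotinylated GST-cJun 1-79 at Ser73 with 10 µM ATP; % is scaled to controls: 0 for no effect and ±100 for the full control effect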)
Summary of the method: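 HepG2 lysate (IL-1b/TNFa pre-activated) + biotin-GST-cJun 1-79 + anti-pSer73 cJun; cpd titration, 15 min RT; ATP 10 uM start; Tris pH 7.6, MgCl2, DTT, vanadate; beads in EDTA buffer; AlphaScreen.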

[2] = Cellular Toxicity (caspase-3) HepG2 (AID 654);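 also: cells exposed to compound for 16 hours before reading; 0% = DMSO alone and 100% = caspase signal from 100 µM tamoxifen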
Summary of the method: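 Luminescent Caspase-Glo 3/7 readout after 16 hr compound exposure of human hepatocellular carcinoma HepG2 cells at 37 °C; qHTS concentration-response, normalized DMSO = 0%, 100 uM tamoxifen = 100%; AC50 by standard Hill equation.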

[3] = Cellular Toxicity (caspase-3) HUV-EC-C (AID 656)
Summary of the method: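 Luminescent caspase-3/7 activation (aminoluciferin substrate cleavage) in HUV-EC-C cells after 16 hr compound exposure, 37°C. Signal normalized to DMSO basal and 100 uM tamoxifen as 100%; AC50 from concentration-response fitted with the Hill equation.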

[4] = Cellular Toxicity (caspase-3) SHSY5Y (AID 657);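 also: cells exposed to compound for 16 hours at 37 °C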
Summary of the method: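 Luminescent caspase-3/7 readout (aminoluciferin release) in SH-SY5Y cells after 16 h compound exposure in complete medium. Activity scaled between DMSO basal and 10 uM staurosporine as 100%; concentration-response fitted to Hill equation for AC50.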

[5] = Cellular Toxicity (caspase-3) BJ (AID 658); conditions: Potency: caspase-3 activation;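 also: cells exposed to compound for 16 hours; 0% = DMSO basal and 100% = 10 µM staurosporine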
Summary of the method: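 qHTS, BJ fibroblasts, 1000 cells/well; 5 hr preincubation, 16 hr compound, 37 °C; Caspase-Glo 3/7 reagent, 1 hr RT; luminescence. DMSO = 0%, 10 uM staurosporine = 100%. Hill-equation AC50.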

[6] = Cellular Toxicity (caspase-3) MRC-5 (AID 659);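 also: 0% = DMSO basal and 100% = 10 µM staurosporine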
Summary of the method: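 MRC-5 fibroblasts, 1500/well; 16 h cpd, 37 °C; Caspase-Glo 3/7, 1 h RT; lumi read. Norm: DMSO = 0%, 10 uM staurosporine = 100%. Hill-fit AC50 from qHTS conc-response.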

[7] = Cellular Toxicity (caspase-3) Mesangial (AID 660);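 also: combined caspase 3 and 7 activity read by Caspase-Glo luminescence; cells exposed to compound for 16 h before the caspase read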
Summary of the method: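 Luminescent Caspase-Glo 3/7 readout (aminoluciferin substrate cleavage, 20 min RT) after 16 h compound exposure at 37 °C of normal human mesangial cells. Signal increase normalized between DMSO basal and 100 uM tamoxifen; Hill-equation AC50.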

[8] = Cellular Toxicity (caspase-3) Hek293 (AID 664); conditions: HEK293 caspase-3 activation, DMSO = 0%, 100 µM tamoxifen = 100%; at 92.2 µM (top of the series);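 also: cells exposed to compound for 16 h at 37 °C before readout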
Summary of the method: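 Luminescent Caspase-Glo 3/7 readout (aminoluciferin release) in HEK293 cells after 16 h compound treatment, 37 °C. Normalization: DMSO = basal, 100 uM tamoxifen = 100% stimulation. Concentration-response fitted with standard Hill equation for AC50.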

[9] = Cellular Toxicity (caspase-3) N2a (AID 665);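 also: compound exposure lasted 16 h at 37 °C before readout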
Summary of the method: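 Luminescent Caspase-Glo 3/7 readout in N2a mouse neuroblastoma cells after 16 h compound exposure at 37 °C. Signal scaled to DMSO (basal) and 10 uM staurosporine (100%). Concentration-response fitted with Hill equation for AC50.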

[10] = Cellular Toxicity (caspase-3) Renal Proximal Tubule (AID 667); conditions: Potency: caspase-3 activation;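 also: cells exposed to compound for 16 hours at 37 °C before detection; 0% = DMSO basal and 100% = 10 µM staurosporine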
Summary of the method: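 Luminescent caspase 3/7 signal from peptide-aminoluciferin cleavage measures apoptosis in freshly isolated rat kidney proximal tubule cells after 16 h compound exposure. Concentration-response data are normalized to DMSO and 10 uM staurosporine, and AC50 values come from Hill equation fits.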

[11] = molecular target: Peroxisome proliferator-activated receptor alpha (Homo sapiens) (UniProt Q07869); test: qHTS assay for small molecule agonists of the peroxisome proliferator-activated receptor alpha (PPARalpha) signaling pathway (AID 651778); conditions: PathHunter PPARalpha complementation, chemiluminescence, 6 h; max response: active compounds read high; also: % of control where 0% means no effect
Summary of the method: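 Enzyme-fragment complementation assay in which ligand-bound PPARalpha translocates and forms an active enzyme that generates chemiluminescence. Cells were plated overnight, exposed to compound for 6 hr at 37 C, and then given detection reagent for 60 min at room temperature.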

[12] = qHTS assay for small molecule agonists of the antioxidant response element (ARE) signaling pathway measured by Nrf2-dependant transcriptional activity - cell viability counter screen (AID 720653; active = well fitted curve in the direction sought with a large enough effect in the repeat runs; an effect the other way counts as inactive or inconclusive; also: % is scaled to controls: 0 for no effect and ±100 for the full control effect); conditions: ARE-bla HepG2 viability, CellTiter-Glo ATP luminescence, 16 h; max response: active compounds read low
Summary of the method: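 ARE-bla HepG2 cells treated with compounds for 16 h at 37C; this counter screen measures viability as intracellular ATP by CellTiter-Glo luminescence after 30 min at room temperature.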

[13] = qHTS assay for cell viability of the p53RE-bla HCT-116 cell line (AID 743292); also: % is scaled to controls: 0 for no effect and ±100 for the full control effect; nearly all actives have a fitted effect of over 55% in size
Summary of the method: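 Readout: CellTiter-Glo luminescence after 30 min RT. Treatment: compounds in DMSO, 16 h, 37 C. Cells: CellSensor p53RE-bla HCT-116, 4,000/well, preincubated 5 h.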

[14] = molecular target: Cytochrome P450 1A2 (Homo sapiens) (UniProt P05177); test: p450-cyp1a2 (AID 410; calls by dose curve;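 also: -100% = full effect of reference inhibitor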)
Summary of the method: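 20nM CYP1A2, 100uM Luciferin-ME (=Km), 100mM KPO4; cpd 10 min RT; +NADPH regen, 60 min RT; stop/detect 20 min; luminescence. Normalized to furafylline 57 uM = full inhibition.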

[15] = Stat Signaling Pathway (AID 446; active = well fitted curve in either direction with a large enough effect, not every such curve was filed as active;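 also: ME-180 cervical cancer cells given 40 pM IL-6 alongside compound; SIE-controlled beta-lactamase reporter measured as 460/530 nm FRET emission ratio; % is scaled to controls: 0 for no effect and ±100 for the full control effect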); conditions: ME-180 SIE beta-lactamase reporter, IL-6 stimulated, 5 h
Summary of the method: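 FRET read-out (405 nm excitation, 460/530 nm emission) of a beta-lactamase reporter under a STAT-inducible element in ME-180 cervical carcinoma cells. Cells with compound receive 40 pM IL-6 for 5 h. Values are normalised to AC90 stimulation and AC90 JAK-inhibitor controls.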

[16] = molecular target: Glucocorticoid receptor (Homo sapiens) (UniProt P04150); test: GR-GFP Redistribution (AID 450;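 active = compounds whose dose series gives a full or clear partial fitted curve of increased nuclear translocation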; also: potency is read from the fitted curve at half-maximal effect); conditions: U2OS GR-GFP nuclear translocation, laser cytometry, 2 h
[17] = molecular target: Glucocorticoid receptor (Homo sapiens) (UniProt P04150); test: GR-EFC Redistribution (AID 451; calls by dose curve; also: potency is read from the fitted curve at half-maximal effect); conditions: CHO-K1 GR-EFC translocation, beta-gal luminescence, 2 h
Summary of the method: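 CHO-K1 cells expressing nuclear EA and GR-ED fragments of b-gal; compounds titrated up to 46 uM final, 2 h at 37 C. GR nuclear translocation read as complemented b-gal luminescence after 1 h RT detection.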

[18] = molecular target: 3',5'-cyclic-AMP phosphodiesterase 4B (Homo sapiens) (UniProt Q07343); test: qHTS Assay for Inhibitors of PDE-IV (AID 607; active = well fitted activation curve with a large enough effect in the main read-out, with a control signal flat, not every such curve was filed as active; also: % of control where 0% means no effect)
Summary of the method: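 Cell-based read-out of cAMP via a modified cyclic nucleotide-gated channel and membrane potential dye (535/590 nm) in HEK293 cells expressing PDE4 endogenously. Compounds tested up to 22.9 uM final; 100 uM RO 20-1724 reference.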

[19] = AP1 Signaling Pathway (AID 357; active = well fitted curve in either direction with a large enough effect, not every such curve was filed as active;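 also: ME-180 reporter cells stimulated with EGF at its EC50 level; % is scaled to controls: 0 for no effect and ±100 for the full control effect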); conditions: ME-180 (cervical carcinoma) AP-1-bla reporter, EGF-induced, beta-lactamase ratio, 5 h; at 7.69 µM (top of the series) unless noted
Summary of the method: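 Beta-lactamase reporter under AP-1 response element, ME-180 background. Stimulus: EC50 EGF. Compound exposure 5 h, 37 °C. Detection: CCF4, 2.5 h RT, 460/530 nm. Values: AC50 from titration.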

[20] = NFAT Signaling Pathway (AID 444; active = well fitted curve in either direction with a large enough effect, not every such curve was filed as active); conditions: Jurkat NFAT-bla M1, carbachol, beta-lactamase ratio, 5 h; at 7.69 µM (top of the series) unless noted
Summary of the method: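 Jurkat cells with NFAT-driven β-lactamase reporter and co-expressed M1 receptor, stimulated with carbachol (final 1 uM, ~EC50), compound titration, 5 h at 37 °C. CCF4 loaded 1 h at RT; 460/530 nm ratio gave %activity and AC50.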

[21] = at 7.69 µM (top of the series) unless noted

Sequence of Cytochrome P450 1A2 (Homo sapiens) (P05177 whole entry, looked up): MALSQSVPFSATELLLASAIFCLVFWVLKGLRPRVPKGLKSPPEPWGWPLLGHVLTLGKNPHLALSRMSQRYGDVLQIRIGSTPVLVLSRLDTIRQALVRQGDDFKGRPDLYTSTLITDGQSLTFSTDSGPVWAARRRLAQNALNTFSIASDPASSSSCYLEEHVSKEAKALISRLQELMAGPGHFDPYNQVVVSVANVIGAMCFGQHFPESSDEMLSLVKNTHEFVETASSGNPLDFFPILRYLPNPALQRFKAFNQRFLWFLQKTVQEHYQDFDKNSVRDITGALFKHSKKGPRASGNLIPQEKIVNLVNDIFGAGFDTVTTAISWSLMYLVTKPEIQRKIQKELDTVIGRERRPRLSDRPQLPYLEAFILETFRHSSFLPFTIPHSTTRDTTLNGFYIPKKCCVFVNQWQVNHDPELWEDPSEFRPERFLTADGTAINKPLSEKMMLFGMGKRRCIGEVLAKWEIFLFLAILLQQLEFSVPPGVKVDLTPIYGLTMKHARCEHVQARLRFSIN
Sequence of Glucocorticoid receptor (Homo sapiens) (P04150 whole entry, looked up, the tested form may be a part): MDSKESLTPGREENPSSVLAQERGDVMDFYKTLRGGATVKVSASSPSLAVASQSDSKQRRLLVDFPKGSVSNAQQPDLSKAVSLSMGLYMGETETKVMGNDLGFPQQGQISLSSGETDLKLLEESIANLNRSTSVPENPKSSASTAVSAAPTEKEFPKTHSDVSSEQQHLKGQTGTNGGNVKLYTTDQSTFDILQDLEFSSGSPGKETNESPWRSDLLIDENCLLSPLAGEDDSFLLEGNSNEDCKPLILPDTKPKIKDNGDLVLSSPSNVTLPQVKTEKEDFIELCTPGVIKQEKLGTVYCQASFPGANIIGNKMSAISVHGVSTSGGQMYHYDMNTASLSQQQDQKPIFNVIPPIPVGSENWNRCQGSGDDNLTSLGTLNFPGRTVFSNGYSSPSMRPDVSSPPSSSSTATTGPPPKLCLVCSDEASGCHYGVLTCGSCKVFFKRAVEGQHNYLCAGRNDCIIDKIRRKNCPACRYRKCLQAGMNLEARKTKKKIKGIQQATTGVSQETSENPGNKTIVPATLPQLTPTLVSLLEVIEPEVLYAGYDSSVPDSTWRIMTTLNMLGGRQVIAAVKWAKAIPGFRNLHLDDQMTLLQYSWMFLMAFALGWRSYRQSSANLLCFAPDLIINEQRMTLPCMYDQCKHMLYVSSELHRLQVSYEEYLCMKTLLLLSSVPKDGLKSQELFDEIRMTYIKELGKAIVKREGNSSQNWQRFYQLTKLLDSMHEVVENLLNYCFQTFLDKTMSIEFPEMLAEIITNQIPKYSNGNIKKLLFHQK
Sequence of Peroxisome proliferator-activated receptor alpha (Homo sapiens) (Q07869 whole entry, looked up, the tested form may be a part): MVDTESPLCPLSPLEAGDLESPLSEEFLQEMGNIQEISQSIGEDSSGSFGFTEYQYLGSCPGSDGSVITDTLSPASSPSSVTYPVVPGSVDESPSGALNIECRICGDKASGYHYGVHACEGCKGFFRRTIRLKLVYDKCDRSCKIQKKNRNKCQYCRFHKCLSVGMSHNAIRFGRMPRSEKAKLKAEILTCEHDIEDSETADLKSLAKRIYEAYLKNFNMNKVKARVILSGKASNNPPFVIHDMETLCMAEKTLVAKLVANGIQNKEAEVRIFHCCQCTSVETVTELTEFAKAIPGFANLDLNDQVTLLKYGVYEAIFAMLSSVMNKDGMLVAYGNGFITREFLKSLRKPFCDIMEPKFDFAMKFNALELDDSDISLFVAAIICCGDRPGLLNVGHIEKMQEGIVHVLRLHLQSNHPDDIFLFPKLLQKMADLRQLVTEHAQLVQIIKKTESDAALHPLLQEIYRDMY
Sequence of 3',5'-cyclic-AMP phosphodiesterase 4B (Homo sapiens) (Q07343 whole entry, looked up): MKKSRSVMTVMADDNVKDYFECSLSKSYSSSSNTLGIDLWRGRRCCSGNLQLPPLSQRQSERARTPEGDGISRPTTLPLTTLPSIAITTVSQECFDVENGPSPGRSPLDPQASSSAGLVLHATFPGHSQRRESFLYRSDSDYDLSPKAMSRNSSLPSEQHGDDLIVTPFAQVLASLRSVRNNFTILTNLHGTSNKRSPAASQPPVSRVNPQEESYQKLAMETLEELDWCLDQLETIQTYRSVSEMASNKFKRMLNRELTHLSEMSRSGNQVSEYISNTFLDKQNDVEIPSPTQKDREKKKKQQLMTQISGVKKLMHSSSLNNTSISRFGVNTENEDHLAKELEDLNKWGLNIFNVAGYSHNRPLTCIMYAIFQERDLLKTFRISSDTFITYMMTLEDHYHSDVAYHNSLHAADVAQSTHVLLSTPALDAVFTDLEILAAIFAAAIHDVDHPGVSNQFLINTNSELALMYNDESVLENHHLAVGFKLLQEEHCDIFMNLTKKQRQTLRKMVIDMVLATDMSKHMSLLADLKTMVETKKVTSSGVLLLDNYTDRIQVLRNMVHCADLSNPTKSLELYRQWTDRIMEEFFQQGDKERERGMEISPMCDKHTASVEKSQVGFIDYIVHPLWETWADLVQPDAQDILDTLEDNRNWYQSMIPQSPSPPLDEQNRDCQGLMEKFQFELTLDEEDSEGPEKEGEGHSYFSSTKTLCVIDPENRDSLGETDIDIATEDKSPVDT

CCCC(=O)OC(=O)CCC
inactive: Potency [1] | Potency [2] | Potency [3] | Potency [4] | Potency [5] | outcome [6] | outcome [7] | caspase-3 activation [8] 0.516% | outcome [9] | Potency [10] | max response [11] -9.39% and -1.32% | max response [12] -5.41% and 18.3% | Potency [13]

CC(C)C[C@H]1C(=O)N2CCC[C@@H]2[C@]2(O)O[C@](NC(=O)[C@H]3C=C4c5cccc6[nH]c(Br)c(c56)C[C@H]4N(C)C3)(C(C)C)C(=O)N12
inactive: Potency [14] | activity, negative = inhibition ([15]; at 17.2 µM (top of the series)) -20.4% | activity, negative = inhibition ([15]; at 38 µM (top of the series)) -18.7% | Potency [16] > 46 µM and > 20.6 µM | Potency [17] > 46 µM and > 20.6 µM | Potency [1] | Potency [18]

COc1ccc(C(=O)Nc2ccccc2)cc1[N+](=O)[O-]
inactive: Potency [1] | Potency [2] | Potency [3] | Potency [4] | Potency [5] | outcome [6] | outcome [7] | caspase-3 activation [8] -1.89% | outcome [9] | Potency [10] | max response [11] -0.106% | max response [12] 0.739% | Potency [13]

COc1ccccc1OC[C@H](O)CN1CCN(CC(=O)Nc2c(C)cccc2C)CC1
inactive: activity change, negative = inhibition [19] -8.83% [at 38 µM] | activity change, negative = inhibition [20] 12.3% [at 38 µM] | Potency [16] > 46 µM | Potency [17] > 46 µM | Potency [1] | Potency [18]

NCCSc1nc(-c2ccccc2)c(-c2ccccc2)o1
inactive: activity change, negative = inhibition [19] 2.27% | activity change, negative = inhibition [20] -4.41% | activity, negative = inhibition [15, 21] -3.16% | Potency [16] > 46 µM | Potency [17] > 9.22 µM | Potency [1] | Potency [18]

C[C@@H]1C[C@H]2[C@H]3C[C@@H](F)C4=CC(=O)C=C[C@]4(C)[C@@]3(Cl)[C@@H](O)C[C@@]2(C)[C@@H]1C(=O)COC(=O)C(C)(C)C
inactive: Potency [14] | activity change, negative = inhibition [20] -26.1% [at 17.2 µM] | activity, negative = inhibition [15, 21] -9.29% [at 17.2 µM] | Potency [1] | Potency [18]
